The campaign covered roughly 370,000 compounds. About 3,000 (0.81%) were called active. The sample holds actives, similar compounds and a random draw of the others, so the mix is not that of the screen. A number with no mark means an inactive call.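 How the source made its calls: active means activity above about 14% (limit read from the data; passing the limit was not always enough); inactive means the rest.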

Sequence of Nuclear receptor subfamily 1 group D member 1 (Homo sapiens) (P20393 whole entry, looked up): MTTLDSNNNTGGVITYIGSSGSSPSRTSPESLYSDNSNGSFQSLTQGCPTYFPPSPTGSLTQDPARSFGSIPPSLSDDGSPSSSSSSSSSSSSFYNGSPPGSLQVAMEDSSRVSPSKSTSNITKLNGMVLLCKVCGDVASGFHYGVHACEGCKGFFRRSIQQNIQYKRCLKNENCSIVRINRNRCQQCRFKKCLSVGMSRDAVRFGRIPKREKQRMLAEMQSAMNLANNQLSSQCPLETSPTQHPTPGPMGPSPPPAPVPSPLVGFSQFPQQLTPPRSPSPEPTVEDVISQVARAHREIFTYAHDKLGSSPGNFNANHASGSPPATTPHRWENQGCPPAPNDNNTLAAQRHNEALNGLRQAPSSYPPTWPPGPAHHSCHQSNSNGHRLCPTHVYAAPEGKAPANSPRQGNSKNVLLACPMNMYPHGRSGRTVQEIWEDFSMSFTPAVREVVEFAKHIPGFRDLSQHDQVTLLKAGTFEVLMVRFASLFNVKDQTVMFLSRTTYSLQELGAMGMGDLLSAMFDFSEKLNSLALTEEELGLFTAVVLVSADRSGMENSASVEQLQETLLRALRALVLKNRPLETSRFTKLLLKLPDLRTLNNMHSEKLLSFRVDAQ

This experiment concerns the target Nuclear receptor subfamily 1 group D member 1 (Homo sapiens) (UniProt P20393). The experiment can be described thus: Rev-erbα–DNA interaction modulation – biochemical, FITC-DNA, fluorescence polarization, uHTS, primary screen (AID 1259318).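 Further: 0% = DMSO wells with 35 nM protein and 100% = DMSO wells with 750 nM protein.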 The conditions noted are these: Rev-erbα–FITC-DNA binding, 90 min, at 10 µM, stronger effect = higher value. Background: Polarisation of emitted light reports the rotation of a fluorescent probe.
For the compound `COc1ccccc1N=Nc1c(O)[nH]c(=S)[nH]c1=O`, the activity is 28.1% (active). Consider `c1ccc2sc(SNC3CCCCC3)nc2c1`, for which the activity is 6.27%.

As to `C=CCNCCCCCCCCCC` (tested in a mixture with another compound), the activity is -9.67%. As to `CCC(C)C(=O)O[C@H]1[C@H](O)C2C(CN3CC(C)CCC3[C@@]2(C)O)C2C[C@]34O[C@]5(O)C(OC(=O)C(C)(O)CC)CC[C@@]3(C)C5[C@H](OC(C)=O)[C@@H](OC(C)=O)C4[C@@]21O` (stereo not given in full), the activity was -4.52%.

`CCN(CC)C(=O)[C@@H]1C=C2c3cccc4[nH]c(Br)c(c34)C[C@H]2N(C)C1`: the activity was -1.01%. For `CCOCCc1c(O)[nH]c(=S)[nH]c1=O`, the activity was -0.86%. Next, `COC(=O)CN(CCCl)P1(=O)OCCCN1CCCl` (stereo not given): 15.9% (active).

As to `CCOC(=O)C1=C(C)OC(N)=C(C(=O)OC)C12C(=O)Nc1ccc(Br)cc12` (stereo not given), the activity is 4.04%. Take `O=C1N=c2ccccc2=C/C1=C\c1c(O)[nH]c(=S)[nH]c1=O`: the activity was -4.55%. Next, `CC(=O)O[C@H]1CC[C@@]2(C)C(=CCC3C2CC[C@]2(C)C(=O)CCC32)C1` (stereo not given in full): 2.71%.
